Laboratory results: PubChem BioAssay (Tox21)
Records with an inconclusive call do not appear. Active and inactive are the calls of the source. Unless noted, calls come from the whole dose curve; as a rule, active = well fitted curve in the direction sought with a large enough effect in the repeat runs; inconclusive = weak or mixed curves; inactive = no such curve, though single readings can be large; an effect the other way counts as inactive or inconclusive.

Tests used:
[1] = qHTS RealTime-Glo MT Cell Viability Assay in HEK293 cells - 0 hour (AID 1224880); note: top concentration of the series differs between compounds; nearly all actives have a fitted effect of over 45% in size
Summary of the method: (§1)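 Kinetic, non-lysing viability readout. Seed HEK293 (600/well) with reagent, incubate 5 h at 37 C/5% CO2, pin 23 nL compound in DMSO, incubate at 37 C, read luminescence at 0, 8, 16, 24, 32, 40 h.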

[2] = A CellTox Green Cytotoxicity Assay to monitor cytotoxicity in HEK293 cells - 32 hour (AID 1224881); note: nearly all actives have a fitted effect of over 40% in size
Summary of the method: (§2)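 Real-time, in one plate: 600 HEK293 cells/well with dead-cell DNA dye, pinned compound after 5 h, 37 C incubation over 40 h; viable cells give no appreciable fluorescence.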

[3] = A CellTox Green Cytotoxicity Assay to monitor cytotoxicity in HepG2 cells - 32 hour (AID 1224883); note: nearly all actives have a fitted effect of over 50% in size
Summary of the method: (§3)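 Cytotoxicity was tracked as dead-cell DNA fluorescence in HepG2 cells treated with test compounds at 37 C; each time-point value comes from one kinetic series spanning 0, 8, 16, 24, 32 and 40 h.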

[4] = A CellTox Green Cytotoxicity Assay to monitor cytotoxicity in HEK293 cells - 8 hour (AID 1224884); note: nearly all actives have a fitted effect of over 35% in size
Summary of the method: as §2

[5] = qHTS RealTime-Glo MT Cell Viability Assay in HepG2 cells - 16 hour (AID 1224885); note: nearly all actives have a fitted effect of over 50% in size
Summary of the method: (§4)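 HepG2 suspension premixed with RealTime-Glo reagents is plated at 600 cells per well and left 5 h at 37 C/5% CO2. Compounds in DMSO then go in, and bioluminescence reflecting viable cell number is recorded over 40 h.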

[6] = qHTS RealTime-Glo MT Cell Viability Assay in HEK293 cells - 24 hour (AID 1224886); note: top concentration of the series differs between compounds; nearly all actives have a fitted effect of over 50% in size
Summary of the method: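 Reads taken at 0, 8, 16, 24, 32 and 40 h from the same wells. HEK293 cells (600/well) carried RealTime-Glo reagents from seeding, with compound added after a 5 h settle at 37 C.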

[7] = qHTS RealTime-Glo MT Cell Viability Assay in HEK293 cells - 8 hour (AID 1224887); note: top concentration of the series differs between compounds; nearly all actives have a fitted effect of over 50% in size
Summary of the method: as §1

[8] = A CellTox Green Cytotoxicity Assay to monitor cytotoxicity in HEK293 cells - 16 hour (AID 1224888); note: nearly all actives have a fitted effect of over 35% in size
Summary of the method: as §2

[9] = qHTS RealTime-Glo MT Cell Viability Assay in HepG2 cells - 0 hour (AID 1224889); note: nearly all actives have a fitted effect of over 50% in size
Summary of the method: as §4

[10] = A CellTox Green Cytotoxicity Assay to monitor cytotoxicity in HepG2 cells - 8 hour (AID 1224890); note: nearly all actives have a fitted effect of over 45% in size
Summary of the method: as §3

[11] = qHTS assay to identify small molecule antagonists of the estrogen receptor alpha (ER-alpha) signaling pathway using the BG1 cell line in the presence of 0.1 nM 17-beta-estradiol - cell viability counter screen (AID 1259241); note: nearly all actives have a fitted effect of over 40% in size
Summary of the method: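 Following 5 days in phenol red-free medium with charcoal-stripped serum, VM7Luc4E2 cells received test compounds alongside 0.1 nM 17beta-estradiol (final) at 37C for 22 hr. Live cells were then quantified via protease-substrate fluorescence.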

[12] = qHTS assay to identify small molecule antagonists of the androgen receptor (AR) signaling pathway using the MDA cell line in the presence of 0.5 nM R1881 - cell viability counter screen (AID 1259242); note: nearly all actives have a fitted effect of over 45% in size
Summary of the method: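 Cells seeded at 3,000/well and allowed 5 hr at 37C, 0% CO2 before compound transfer and R1881 (0.5 nM final) addition; 16 hr later, live-cell protease fluorescence indicated cytotoxicity.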

[13] = qHTS assay to identify small molecule HDAC inhibitors (AID 1259364);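 note: wild-type HCT-116 cells with endogenous class I/II HDAC activity; top concentration of the series differs between compounds; nearly all actives have a fitted effect of over 45% in size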
Summary of the method: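 HCT-116 wt cells, 1,500/well, overnight attach. Compounds (DMSO) 2 h, 37 °C. HDAC-Glo I/II, 30 min RT. Luminescence.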

[14] = qHTS assay to identify small molecule HDAC inhibitors - cell viability counter screen (AID 1259365)
Summary of the method: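 HCT-116 wild-type, overnight attachment; 2hr drug exposure, 37C; CellTiter-Glo luminescent ATP readout after 30min RT.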

[15] = qHTS assay to identify small molecule agonists of the sonic hedgehog signaling (Shh) pathway - cell viability counter screen (AID 1259366); note: nearly all actives have a fitted effect of over 50% in size
Summary of the method: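 Compounds in DMSO were pin-transferred onto 3T3 Gli1-Luc cells that had settled 4hr; plates then stood 24hr at 37C and 5% CO2. One hour before the end, CellTiter-Fluor was added and fluorescence recorded.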

[16] = qHTS assay to identify small molecule antagonists of the sonic hedgehog signaling (Shh) pathway - cell viability counter screen (AID 1259367); note: nearly all actives have a fitted effect of over 55% in size
Summary of the method: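 Conditioned medium drove Shh signaling in 3T3 Gli1-Luc cells exposed to compounds at 37C and 5% CO2. Viability was determined from CellTiter-Fluor fluorescence, with reagent incubated 1 hr after 23 hr of treatment.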

[17] = A CellTox Green Cytotoxicity Assay to monitor cytotoxicity in HepG2 cells - 0 hour (AID 1224882); note: nearly all actives have a fitted effect of over 35% in size
Summary of the method: as §3

[18] = target: Estrogen receptor (Homo sapiens) (UniProt P03372); assay: qHTS assay to identify small molecule antagonists of the estrogen receptor alpha (ER-alpha) signaling pathway using the BG1 cell line in the presence of 0.1 nM 17-beta-estradiol (AID 1259244); note: nearly all actives have a fitted effect of over 50% in size
Summary of the method: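 Luciferase signal from VM7Luc4E2 ERE-reporter cells, co-dosed with test compound and 0.1 nM final 17beta-estradiol for 22 h, read with ONE-Glo.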

[19] = qHTS assay to identify small molecule phospholipidosis (PLD) inducers (AID 1259344; active = well fitted curve in the direction sought with a large enough effect; an effect the other way counts as inactive or inconclusive)
Summary of the method: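 After 4 h attachment on collagen I, HepG2 cells were dosed with compound alongside LipidTOX Red, kept 24 h at 37 C, fixed, and imaged for lamellar phospholipid pits.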

[20] = target: Androgen receptor (Homo sapiens) (UniProt P10275); assay: qHTS assay to identify small molecule antagonists of the androgen receptor (AR) signaling pathway using the MDA cell line in the presence of 0.5 nM R1881 (AID 1259243); note: nearly all actives have a fitted effect of over 50% in size
Summary of the method: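 Luminescence from an AR/GR-responsive MMTV-luciferase construct in MDA-kb2 breast carcinoma cells, read 30 min after ONE-Glo, following 16 hr co-treatment with compounds and 0.5 nM R1881.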
% is set by controls: 0 for no effect and ±100 for the full control effect.

Sequence of Estrogen receptor (Homo sapiens) (P03372 whole entry, looked up): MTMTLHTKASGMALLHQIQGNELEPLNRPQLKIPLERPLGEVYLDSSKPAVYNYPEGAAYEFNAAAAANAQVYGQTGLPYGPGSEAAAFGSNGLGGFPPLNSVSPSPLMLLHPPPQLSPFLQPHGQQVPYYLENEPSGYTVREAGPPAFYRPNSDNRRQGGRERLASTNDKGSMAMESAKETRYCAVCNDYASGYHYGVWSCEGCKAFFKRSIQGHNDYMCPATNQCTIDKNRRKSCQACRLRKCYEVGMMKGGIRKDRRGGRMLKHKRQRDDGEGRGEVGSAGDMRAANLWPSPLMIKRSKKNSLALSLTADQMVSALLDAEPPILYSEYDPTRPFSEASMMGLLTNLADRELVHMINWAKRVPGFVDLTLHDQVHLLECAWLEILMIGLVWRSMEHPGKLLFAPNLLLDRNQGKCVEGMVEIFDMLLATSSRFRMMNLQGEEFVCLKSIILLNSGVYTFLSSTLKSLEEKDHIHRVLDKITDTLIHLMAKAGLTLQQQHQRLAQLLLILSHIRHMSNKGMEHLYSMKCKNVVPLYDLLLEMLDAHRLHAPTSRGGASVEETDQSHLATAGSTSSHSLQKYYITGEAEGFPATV
Sequence of Androgen receptor (Homo sapiens) (P10275 whole entry, looked up): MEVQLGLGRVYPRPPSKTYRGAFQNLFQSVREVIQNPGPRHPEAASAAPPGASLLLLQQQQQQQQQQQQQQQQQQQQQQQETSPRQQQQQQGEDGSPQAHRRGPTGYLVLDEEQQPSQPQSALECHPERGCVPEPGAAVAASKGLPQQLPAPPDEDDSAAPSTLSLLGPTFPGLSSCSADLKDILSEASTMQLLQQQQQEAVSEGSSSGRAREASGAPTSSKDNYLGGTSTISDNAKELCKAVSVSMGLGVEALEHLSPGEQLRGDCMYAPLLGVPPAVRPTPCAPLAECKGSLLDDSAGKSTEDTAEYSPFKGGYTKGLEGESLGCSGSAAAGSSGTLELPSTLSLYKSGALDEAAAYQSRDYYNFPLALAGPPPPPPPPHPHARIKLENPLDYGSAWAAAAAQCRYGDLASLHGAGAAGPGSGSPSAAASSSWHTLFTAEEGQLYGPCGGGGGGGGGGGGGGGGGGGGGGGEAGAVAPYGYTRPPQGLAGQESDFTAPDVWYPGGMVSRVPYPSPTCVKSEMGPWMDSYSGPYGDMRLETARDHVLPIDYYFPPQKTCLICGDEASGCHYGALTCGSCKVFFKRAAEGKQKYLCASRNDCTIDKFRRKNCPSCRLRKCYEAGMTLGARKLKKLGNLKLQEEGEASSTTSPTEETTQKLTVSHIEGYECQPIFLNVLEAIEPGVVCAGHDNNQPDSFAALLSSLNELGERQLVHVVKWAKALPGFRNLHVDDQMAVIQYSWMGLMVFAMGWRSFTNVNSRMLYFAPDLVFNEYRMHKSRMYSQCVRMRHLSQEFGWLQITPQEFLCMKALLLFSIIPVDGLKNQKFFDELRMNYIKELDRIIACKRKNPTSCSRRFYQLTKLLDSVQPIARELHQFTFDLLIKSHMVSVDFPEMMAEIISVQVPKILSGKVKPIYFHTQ

C1=C\CC/C=C\CC/C=C\CC/1
inactive: outcome [1] | Potency [2] | Potency [3] | Potency [4] | outcome [5] | Potency [6] | Potency [7] | Potency [8] | Potency [9] | Potency [10] | outcome [11] | outcome [12] | Potency [13] | outcome [14] | Potency [15] | outcome [16]

CCN(CC)C(=O)c1ccc(O)c(OC)c1
inactive: outcome [1] | Potency [2] | Potency [17] | Potency [3] | Potency [4] | Potency [7] | Potency [8] | Potency [9] | Potency [10] | outcome [11] | outcome [12] | outcome [18] | Potency [19] | Potency [13] | Potency [15] | outcome [16]

NS(=O)(=O)c1cc(C2(O)NC(=O)c3ccccc32)ccc1Cl (configuration not stated)
inactive: outcome [1] | Potency [2] | Potency [3] | Potency [4] | outcome [5] | Potency [6] | Potency [7] | Potency [8] | Potency [9] | Potency [10] | outcome [11] | outcome [12] | Potency [19] | Potency [13] | outcome [14] | Potency [15] | outcome [16]

COc1ccc(COC=O)cc1
inactive: outcome [1] | Potency [2] | Potency [3] | Potency [4] | outcome [5] | Potency [6] | Potency [7] | Potency [8] | Potency [9] | Potency [10] | outcome [11] | outcome [12] | outcome [18] | Potency [13] | outcome [14] | Potency [15] | outcome [16]

CCCCCCCCC=O
inactive: outcome [1] | Potency [2] | Potency [17] | Potency [4] | outcome [5] | Potency [6] | Potency [7] | Potency [8] | Potency [9] | outcome [11] | outcome [12] | Potency [13] | outcome [14] | Potency [15] | outcome [16]

NCC[C@H](O)C(=O)N[C@@H]1C[C@H](N)[C@@H](O[C@H]2O[C@H](CN)[C@@H](O)[C@H](O)[C@H]2O)[C@H](O)[C@H]1O[C@H]1O[C@H](CO)[C@@H](O)[C@H](N)[C@H]1O
inactive: activity change, negative = cytotoxicity [1] 1.06% [at 0.29 µM] | cytotoxicity increase [2] 0.628% [at 0.29 µM] | cytotoxicity increase [3] -0.727% [at 0.29 µM] | cytotoxicity increase [4] -8.01% [at 0.29 µM] | activity change, negative = cytotoxic [5] 3.3% [at 0.29 µM] | activity change, negative = cytotoxicity [6] 4.59% [at 0.29 µM] | activity change, negative = cytotoxicity [7] 2.61% [at 0.29 µM] | activity change [8] 0.183% [at 0.29 µM, hits give high values] | activity change, negative = cytotoxicity [9] 7.1% [at 0.29 µM] | cytotoxicity increase [10] -0.472% [at 0.29 µM] | activity change, negative = cytotoxicity [11] 7.28% [at 0.349 µM] | viability change, negative = cytotoxic [12] 0.273% [at 0.349 µM] | activity, negative = inhibition [20] 0.695% [at 0.349 µM] | activity change, negative = inhibition [18] 9.86% [at 0.349 µM] | Potency [19] | activity change, negative = inhibition [13] 5.91% [at 0.349 µM] | viability change, negative = cytotoxic [15] 2.12% [at 0.349 µM] | viability change, negative = cytotoxic [16] 1.11% [at 0.349 µM]

CCCCCCCCCCCl
inactive: outcome [1] | Potency [17] | Potency [3] | Potency [4] | outcome [5] | Potency [6] | Potency [7] | Potency [8] | Potency [9] | Potency [10] | outcome [11] | outcome [12] | Potency [13] | outcome [14] | Potency [15] | outcome [16]

CCO[Si](CCCN=C=O)(OCC)OCC
inactive: outcome [1] | Potency [2] | Potency [3] | Potency [4] | outcome [5] | Potency [6] | Potency [7] | Potency [8] | Potency [9] | Potency [10] | outcome [12] | outcome [16]
